# Reference: PubChem BioAssay AID488922 (Johns Hopkins Ion Channel Center, 2010)
# The whole screen tested about 310,000 compounds, of which about 3,800 (1.2%) were called active.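 How the source made its calls: active means ratio B-score over 3 SD below the library mean, with starting fluorescence within 5 SD of its mean; inactive means the rest, inconclusive results apart.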 The list comes from a sample in which actives are over-represented; it also holds similar structures and randomly drawn compounds.
# Target: Potassium channel subfamily K member 9 (Homo sapiens) (UniProt Q9NPC2)
# Sequence (Q9NPC2 whole entry, looked up): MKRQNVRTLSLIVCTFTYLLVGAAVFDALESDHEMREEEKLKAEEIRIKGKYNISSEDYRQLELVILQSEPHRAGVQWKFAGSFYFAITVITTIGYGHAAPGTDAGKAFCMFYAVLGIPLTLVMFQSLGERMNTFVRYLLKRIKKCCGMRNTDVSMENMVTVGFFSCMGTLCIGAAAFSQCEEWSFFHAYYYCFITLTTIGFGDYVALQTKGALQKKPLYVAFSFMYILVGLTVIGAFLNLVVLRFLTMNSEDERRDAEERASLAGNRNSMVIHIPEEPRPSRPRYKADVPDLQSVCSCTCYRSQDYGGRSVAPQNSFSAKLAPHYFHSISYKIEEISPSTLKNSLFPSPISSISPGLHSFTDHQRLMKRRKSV
# Test: blockers of human TASK-3 (KCNK9) channel – HEK293 cells, thallium flux, primary screen (AID 488922);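 on B-score: negative B-score means less thallium flux so channel inhibition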
# Settings: HEK293 KCNK9, FluxOR thallium flux fluorescence, at 10 µM; hits give low values
row,SMILES,B-score
1,O=C(Cn1nc([N+](=O)[O-])nc1Br)NC1CCCCC1,inactive
2,CN1C(C(=O)NCc2ccco2)CC2Cn3c(nc4ccccc43)C21 (centres undefined),inactive
3,O=C1c2ccccc2C2=Nc3ccccc3SC(c3ccccc3F)C12 (centres undefined),-9.81 (active)
4,O=[N+]([O-])/C=C1\CCCCCN1,inactive
5,COc1ccc(-c2c(C(C)=O)c(C)nc3sc4c(=O)n(-c5ccc(C)cc5)nnc4c23)cc1,inactive
6,CN(C(=O)c1cccc(OC2CCN(S(=O)(=O)N(C)C)CC2)c1)C1CCOC1 (centres undefined),inactive
7,CC1(C)CC(=O)CC2(C1)NCC(c1ccccc1Cl)c1c2[nH]c2ccccc12 (centres undefined),-14.9 (active)
8,O=C(COC(=O)/C(=C/c1cccs1)c1cccs1)NCc1ccccc1Cl,-9.72 (active)
9,O=C1c2ccccc2S(=O)(=O)N1CC(O)Cn1c2ccccc2c2ccccc21 (centres undefined),-10.9 (active)
10,Cc1ccnc(NC(=O)Cn2ccc([N+](=O)[O-])n2)c1,inactive
11,COc1ccc(Cl)cc1NC(=O)CCN1CCOCC1,inactive
12,Cc1ccnc(N2C(=O)c3ccccc3C2Nc2ccc3c(c2)OCCO3)c1 (centres undefined),inactive
13,Cn1nc(-c2ccc(Cl)cc2)c2cc(C(=O)NCc3ccco3)sc21,inactive
14,Cn1nc(-c2ccccc2)c(CO)c1Sc1ccccc1,inactive
15,c1ccc(C2=Nc3cccc4cccc(c34)N2)cc1,inactive
16,O=C(CN(c1ccccc1)S(=O)(=O)c1ccc(Cl)cc1)Nc1ccccc1C(=O)N1CCCC1,inactive
17,CCN(CC)C(=O)CC1(c2ccccc2OC)CCOC(C(C)C)C1 (centres undefined),-8.7 (active)
18,COc1cccc(CNCCc2c[nH]c3ccccc23)c1OCc1ccccc1F,-8.25 (active)
19,Cc1nc(N2CCN(c3ccccn3)CC2)c2c(C)c(C(=O)Nc3ccc(F)cc3)sc2n1,inactive
20,Cc1ccc2nc(SCC(=O)N3CCN(c4ccccc4)CC3)nc(=O)n2c1,inactive
21,CC(=O)N1Cc2ccccc2CC1C(=O)O (centres undefined),inactive
22,CCOc1ccc(NC(=O)N(CCC(C)C)C(C)c2ccco2)cc1 (centres undefined),-7.13 (active)
23,CCSc1nnc(-c2cc3c(s2)-c2ccccc2CC3)o1,inactive
24,O=C(NCC(=O)N1CCCC(C(F)(F)F)C1)c1ccccc1F (centres undefined),inactive
25,C/C(=N\NC(=O)CCn1nc(C)cc1C)C(C)(C)C,inactive

row,SMILES,B-score
1,O=C(Nc1ccc2c(c1)OCO2)c1sc2cc(Cl)ccc2c1Cl,inactive
2,O=C1[C@H]2[C@@H](c3ccc(Cl)cc3)N3C(=O)N(c4cccc(F)c4)C(=O)[C@@]3(Cc3ccccc3)[C@H]2C(=O)N1C1CCCCC1,inactive
3,COc1ccc(/C=N/OCc2ccccc2C#N)c(OC)c1,inactive
4,O=C(CSC1CC(=O)N(CCc2ccccc2)C1=O)Nc1ccc(Cl)cc1 (centres undefined),inactive
5,O=c1c2c3c(sc2n(CCN2CCCC2)c(=O)n1Cc1ccccc1)CCCCC3,inactive
6,CCOc1ccc(/C=N/NC(=O)CSc2ccccn2)cc1O,inactive
7,CN(C)S(=O)(=O)c1cccc(NC(=O)COC(=O)C2(c3ccccc3F)CCCC2)c1,inactive
8,Cc1cccc(CC(=O)N2CCN=C2SCc2ccc([N+](=O)[O-])cc2)c1,inactive
9,CCC1(C)Cc2c(sc3nc(SC)[nH]c(=O)c23)CO1 (centres undefined),inactive
10,Cc1cc(C)n(-c2ccc(NC(=O)C3CCCCN3C(=O)c3cccs3)cc2)n1 (centres undefined),inactive
11,Fc1cccc(Cl)c1CSc1ccc(-c2ccco2)nn1,-14.1 (active)
12,O=C(CN1C(=O)S/C(=C\c2ccccc2F)C1=O)NCCCn1ccnc1,inactive
13,COc1ccc(CCNC(=O)c2ccccc2OCc2ccccc2)cc1,-8.98 (active)
14,CCOc1ccc(NS(=O)(=O)c2ccc(C(=O)NC3CCN(Cc4ccccc4)CC3)cc2)cc1,inactive
15,CC(C)(C)Oc1ncc(Br)c(OC(C)(C)C)n1,inactive
16,O=C(NCCCO)/C(=C\C=C\c1ccccc1)NC(=O)c1ccccc1Cl,inactive
17,CC1CC(C)CN(S(=O)(=O)c2cccc3nonc23)C1 (centres undefined),inactive
18,CC(=O)c1ccccc1OCc1ccc(C(=O)c2ccccc2)cc1,-6.64 (active)
19,COc1cccc(CNS(=O)(=O)c2ccc3c(c2)N(C(C)=O)CCS3)c1,inactive
20,COC(=O)C1C(=O)NCC1c1ccc(C)cc1 (centres undefined),inactive
21,O=C(Cc1csc(Nc2nc(=S)[nH]c3ccccc23)n1)NCCCN1CCN(c2cccc(Cl)c2)CC1,inactive
22,Cc1ccc2cccc(OCCCOc3ccccc3CO)c2n1,inactive
23,COc1cccc(-c2coc3cc4oc(=O)c(CC(=O)O)c(C)c4cc23)c1,inactive
24,CCn1c(COc2cccc(OC)c2)nnc1SCC(=O)N1CCOCC1,inactive
25,CC1Cc2ccccc2N1S(=O)(=O)c1ccc(Cl)nc1 (centres undefined),inactive

row,SMILES,B-score
1,CC1CCCN(CC(=O)Nc2cc(Cl)ccc2Oc2ccccc2)C1 (centres undefined),inactive
2,O=C(Nc1ccccc1Cl)Nc1cccc2cccnc12,inactive
3,CNC1(c2nnnn2-c2c(C)cccc2C)CCOC(C)(C)C1 (centres undefined),inactive
4,CC12CCC(C(=O)N(c3cccc(Cl)c3)C1=O)C2(C)C (centres undefined),inactive
5,C[C@@H]1O[C@@H](OC[C@H]2O[C@@H](Oc3c(-c4ccc(O)cc4)oc4cc(O)cc(O)c4c3=O)[C@H](O)[C@@H](O)[C@@H]2O)[C@H](O)[C@H](O)[C@H]1O,inactive
6,C=CCn1c(SCc2ccc(C(=O)NCCO)cc2)nc2ccccc2c1=O,inactive
7,COc1ccc2[nH]c(=O)c(CN(Cc3nnnn3CCc3ccccc3)CC3CCCO3)cc2c1 (centres undefined),inactive
8,CC1CCC2(CC1)NC(=O)N(CC(=O)c1cccn1C)C2=O (centres undefined),inactive
9,Cc1cc(C)c2cc(CN(Cc3nnnn3Cc3ccc(F)cc3)C3CCCC3)c(=O)[nH]c2c1,inactive
10,Cc1cccc(NC(=O)CN2CCCN(S(=O)(=O)c3ccc(Br)s3)CC2)c1,-14.6 (active)
11,Cc1c(C(=O)N2CCCc3ccccc32)sc2nc(-c3ccccc3)cn12,-6.69 (active)
12,O=C(Nc1nonc1-c1ccc(Cl)cc1)c1ccco1,inactive
13,Cc1ccc(S(=O)(=O)N(C)CC(=O)NCCc2c[nH]c3ccccc23)cc1,inactive
14,O=C(Nc1cccc(Cl)c1)Nc1ccccc1NS(=O)(=O)c1cccs1,-7.87 (active)
15,CCOc1ccc(/C=N/NC(=O)C(C)Sc2ccccn2)cc1OCC (centres undefined),inactive
16,CC1CCN(C(=O)c2ccc(CSc3ccc(Cl)cc3)cc2)CC1,-8.16 (active)
17,CC[C@]1(c2ccccc2OC)C(=O)N(C(=O)OC)N1C(=O)OC,inactive
18,O=C(NCc1ccco1)c1ccc([N+](=O)[O-])cc1Cl,inactive
19,Cc1ccc(N2CC(C(=O)Nc3ccc(S(=O)(=O)N4CCCC4)cc3)CC2=O)cc1C (centres undefined),inactive
20,CN1C2CCC1/C(=C\c1ccccc1Cl)C(=O)/C2=C\c1ccccc1Cl,-8.6 (active)
21,CCCCc1cc(=O)oc2c(C)c(OCC(=O)N3CCC(C(N)=O)CC3)ccc12,inactive
22,Cc1ccc(NS(=O)(=O)c2ccc(-c3coc(C)n3)cc2)c(C)c1,inactive
23,COc1ccccc1OCC(=O)O/N=C(\N)c1ccccn1,inactive
24,COc1ccc(C(=O)/C=C/c2cccnc2)c(OC)c1,inactive
25,Cc1ccc(C)c(NC(=O)CSc2nc3c(oc4ccccc43)c(=O)n2-c2ccccc2)c1,-7.91 (active)

row,SMILES,B-score
1,COc1cc(/C=N/NC(=O)c2ccc(N3CCCC3=O)cc2)ccc1O,inactive
2,Cc1ccc(N/N=C2\COC(C)(C)CC2=O)cc1,inactive
3,O=C(Nc1ccc2c(c1)OCCO2)c1ccoc1,inactive
4,CC(C)CNC(=O)C(=O)NCC(c1ccc2c(c1)OCO2)N1CCOCC1 (centres undefined),inactive
5,CCC(c1nnnn1Cc1ccco1)N(CCc1ccccc1)Cc1cc2ccc(OC)cc2[nH]c1=O (centres undefined),inactive
6,COc1ccccc1N1N=C(c2cccs2)CC1c1ccccc1 (centres undefined),inactive
7,CN1C(=O)/C(=C/C=C2\SCCN2C)OC1=S,inactive
8,Cc1ccc(S(=O)(=O)/N=C(/NC(=S)Nc2c(C)n(C)n(-c3ccccc3)c2=O)c2ccccc2)cc1,inactive
9,NC(N)=Nc1nc(-c2ccccc2)c2cc(Cl)ccc2n1,-6.86 (active)
10,O=C(CN1C(=O)/C(=C\c2ccccc2F)SC1=S)Nc1nc2ccccc2s1,-7.2 (active)
11,O=C(NN1C(=O)C2C3C=CC(O3)C2C1=O)c1ccccc1 (centres undefined),inactive
12,Cc1cccc(NC(=O)c2sc3nc4c(c(-c5ccco5)c3c2N)CCC4)c1,-10.4 (active)
13,COc1ccc(-n2ncc3c2CC(C)(C)CC3NC(=O)CCc2c(C)noc2C)cc1 (centres undefined),inactive
14,CN1CCN(CC#CCC2(O)c3ccccc3-c3ccccc32)CC1,inactive
15,COc1ccc(OCCCC(=O)NCCc2ccccc2)cc1,inactive
16,Fc1ccc2c(c1)C(c1cccnc1)=NNC(c1cccs1)=N2,inactive
17,CCNc1nc(-c2cc3ccccc3o2)cs1,inactive
18,O=C(c1cc2sccc2n1Cc1ccc(F)cc1)N1CCc2ccccc21,inactive
19,COc1ccc(-c2noc(COc3ccc(Cl)c(C)c3)n2)cc1,inactive
20,CCCC1=Nc2cc(C(=O)NCc3ccco3)ccc2Sc2ccccc21,-8.7 (active)
21,O=C(O)COCC(=O)NCc1csc2ccc(Cl)cc12,inactive
22,O=C(NCCc1ccc(Cl)cc1)C1CCCN1C(=O)NCc1ccccc1 (centres undefined),inactive
23,COc1ccc(OC)c(CNC(=O)CCc2nc(-c3cccs3)no2)c1,inactive
24,Cc1ccc(C)c(Cn2cnc3c(oc4ccccc43)c2=O)c1,inactive
